Structures are written as SMILES. The panel holds about 79,000 compounds, 15% with a hit somewhere; the sample as a whole holds those more often. Calls of active or inactive are those of the source. No stated cut-off is given here; in the data, active means growth inhibition above about 70%; inactive means the rest.

The nature of the first assay: NCI Yeast Anticancer Drug Screen. Data for the rad14 strain (AID 159).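 Further: 0% = growth of vehicle-treated control cultures.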 To be noted: S. cerevisiae rad14 strain growth inhibition; at 1.2 µM; hits give high values. In a few lines: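 Growth inhibition vs vehicle controls; genetically altered yeast strain (DNA damage repair defect) treated with test compounds.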
Turning to `CSc1nnc(SC)nn1`, the growth inhibition was -10% (inactive).

As to `COc1cc(/C=C2\CCC/C(=C\c3ccc(O)c(OC)c3)C2=O)ccc1O`, the growth inhibition was 5% (inactive).

In the case of `CN(C)CCNC(=O)c1cccc2cc([N+](=O)[O-])ccc12`, the growth inhibition was -1% (inactive).

For the compound `CCC(C)(C)c1ccc(Oc2cccc(C(=O)O)c2)cc1`, the growth inhibition is -6% (inactive).

Consider `CCCCCCSc1ncnc2[nH]ncc12`, for which the growth inhibition is -2% (inactive).

For the compound `CC(=O)Nc1ccc(/C=C/[N+](=O)[O-])cc1`, the growth inhibition is 2% (inactive).

In the case of `CCOC(=O)c1[nH]n(-c2ccccc2)c(=O)c1C=NC(=S)C(N)=S`, the growth inhibition is -15% (inactive).

Regarding `CCCC(O)C1CC(C(C)C)CCC1C` (centres undefined), the growth inhibition is -1% (inactive).

For `O=[n+]1c2ccccc2n([O-])c2cc(Br)ccc21`, the growth inhibition is 36% (inactive).

In the case of `CN(C)CCNC(=O)c1cccc2c1Oc1c(cccc1[N+](=O)[O-])O2`, the growth inhibition is -12% (inactive).

Turning to `Nc1ncc(-c2ccc(Br)cc2)s1`, the growth inhibition was -25% (inactive).

Consider `Cc1cc2cc3cc(C)c(N)cc3nc2cc1N`, for which the growth inhibition was -7% (inactive).

`CC12C(=O)OC(=O)C(c3ccccc31)c1ccccc12`: the growth inhibition is -4% (inactive).

In the case of `c1ccc2c(OCC3CO3)cccc2c1` (centres undefined), the growth inhibition is -1% (inactive).

Turning to `CCOC(=N)c1ccc(O)c(OC)c1`, the growth inhibition was -2% (inactive).

As for `Nc1cc(N)c(N=Nc2cccc3c(S(=O)(=O)O)cccc23)cc1N=Nc1cc([N+](=O)[O-])ccc1O`, the growth inhibition is -17% (inactive).

As to `COC(=O)Oc1cc(Cl)c(Cl)cc1Cl`, the growth inhibition is 0% (inactive).

With `O=C(O)C1CC(c2ccccc2)=NN1c1ccccc1` (centres undefined), the growth inhibition was -19% (inactive).

Regarding `COc1cc([C@@H]2c3cc4c(cc3[C@@H](Nc3ccc(NC(=O)c5cc([N+](=O)[O-])cn5C)cc3)[C@H]3COC(=O)[C@H]23)OCO4)cc(OC)c1O`, the growth inhibition was 4% (inactive).

On to `O=C(O)c1ccccc1/C=N/N=C1c2ccccc2-c2ccccc21`, for which the growth inhibition was 0% (inactive).

Regarding `O=C1CC(=O)c2ccccc21`, the growth inhibition is 0% (inactive).

As to `Nc1ncnc2c1ncn2C1OC(CO)CC1O` (centres undefined), the growth inhibition was -15% (inactive).

The assay is the same for the next values; noted with them: S. cerevisiae rad14 strain growth inhibition; at 3.7 µM; hits give high values.
For the compound `CS(=O)(=O)SCc1ccc([N+](=O)[O-])cc1`, the growth inhibition is 18% (inactive).

For the compound `Cc1csc(=S)n1OC(=O)NC1CCCCC1`, the growth inhibition is 96% (active).

On to `CCOc1ccc(NC(=O)C2=C(C)NC(C)=C(C(=O)Nc3ccc(OCC)cc3)C2c2cccc([N+](=O)[O-])c2)cc1`, for which the growth inhibition is -2% (inactive).

As to `CC(C)(C)N=C(NO)c1ccccc1`, the growth inhibition was -3% (inactive).

For the compound `CCCCC/C(=C(\C#N)C(=O)OCC)c1ccccc1`, the growth inhibition was -2% (inactive).

Take `O=C(NCCCl)Sc1ccc(Cl)cc1`: the growth inhibition is -7% (inactive).

`O=C1Nc2ccc(Br)cc2C1=Nc1ccc2c(c1)OCO2`: the growth inhibition was -29% (inactive).

In the case of `CCC(C)OC(=O)Nc1ccc(C)c(NC(=O)OC(C)CC)c1` (centres undefined), the growth inhibition was 2% (inactive).

As to `O=C(O)c1cc2ccc(Cl)cc2c(O)c1C1=CCCCC1`, the growth inhibition is -10% (inactive).

Turning to `CN(C)Cc1cc(N=Nc2ccc(Cl)cc2)ccc1OC(=O)c1ccccc1`, the growth inhibition is -2% (inactive).

Consider `CN1CCN(C(=O)/C=C/C(=O)c2ccccc2)CC1`, for which the growth inhibition is 12% (inactive).

Take `CCCC/C=C/C(C)(C(=O)OCC)C(=O)OCC`: the growth inhibition was -5% (inactive).

Turning to `Cc1nc(-c2cc3cc([N+](=O)[O-])ccc3oc2=O)cs1`, the growth inhibition is 6% (inactive).

Take `Cc1nc2ccccc2nc1NNc1ccccc1`: the growth inhibition was -7% (inactive).

In the case of `CN(C)[C@@H]1C(=O)C(C(N)=O)=C(O)[C@@]2(O)C(=O)C3=C(O)c4c(O)cccc4C[C@H]3C[C@@H]12`, the growth inhibition was -5% (inactive).

As for `COc1ccc(NC(=O)CC2SC(=Nc3ccccc3C)NC2=O)c([N+](=O)[O-])c1` (centres undefined), the growth inhibition was -2% (inactive).

For the compound `COc1cc(O)c2c(c1O)C(=O)c1cc(C)ncc1C2=O`, the growth inhibition is 47% (inactive).

Turning to `CSc1nnc(SC)nn1`, the growth inhibition was 0% (inactive).

On to `COc1cc(/C=C2\CCC/C(=C\c3ccc(O)c(OC)c3)C2=O)ccc1O`, for which the growth inhibition was -3% (inactive).

Regarding `CN(C)CCNC(=O)c1cccc2cc([N+](=O)[O-])ccc12`, the growth inhibition is 10% (inactive).

On to `CCC(C)(C)c1ccc(Oc2cccc(C(=O)O)c2)cc1`, for which the growth inhibition is -14% (inactive).

On to `CCCCCCSc1ncnc2[nH]ncc12`, for which the growth inhibition was 1% (inactive).

Consider `CC(=O)Nc1ccc(/C=C/[N+](=O)[O-])cc1`, for which the growth inhibition is 11% (inactive).

On to `CCOC(=O)c1[nH]n(-c2ccccc2)c(=O)c1C=NC(=S)C(N)=S`, for which the growth inhibition is -15% (inactive).

With `CCCC(O)C1CC(C(C)C)CCC1C` (centres undefined), the growth inhibition is 0% (inactive).

As to `O=[n+]1c2ccccc2n([O-])c2cc(Br)ccc21`, the growth inhibition is 56% (inactive).

Consider `CN(C)CCNC(=O)c1cccc2c1Oc1c(cccc1[N+](=O)[O-])O2`, for which the growth inhibition is -12% (inactive).
